Source: PubChem BioAssay AID720486 (Milwaukee Institute for Drug Discovery, 2013)
Some of the results follow. A number with no mark means an inactive call. Active and inactive are the calls of the source.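 How the source made its calls: active means inhibition of at least 50%; inactive means the rest.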

target: Single-stranded DNA-binding protein (Escherichia coli (strain K12)) (UniProt P0AGE0); experiment: disruption of SSB binding to ssDNA – biochemical, fluorescence polarization, selected ChemBridge compounds, counter-screen for HCV NS3 helicase inhibitor project (AID 720486);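 further: displacers lower Cy5 polarization so higher inhibition means more SSB displaced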; details: E. coli SSB binding Cy5-dT15, fluorescence polarization; at 100 µM; stronger effect = higher value
Sequence (P0AGE0 whole entry, looked up): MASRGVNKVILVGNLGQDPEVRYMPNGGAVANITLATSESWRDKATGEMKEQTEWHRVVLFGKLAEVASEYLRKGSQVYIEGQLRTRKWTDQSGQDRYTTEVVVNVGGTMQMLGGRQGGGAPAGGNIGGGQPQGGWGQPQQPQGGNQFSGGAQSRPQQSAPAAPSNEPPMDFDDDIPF

SMILES | inhibition
Cc1ccc(C(=O)NCCNc2ccc([N+](=O)[O-])cc2)cc1 | 34.5%
COc1cc(C=C2C(=O)NC(=O)NC2=O)ccc1OCCOc1ccc([N+](=O)[O-])cc1 | 19.9%
CC(C)(C)N1C(=O)NC(=O)C(=Cc2cccs2)C1=O | 11.4%
O=c1c2c(nc3cc(-c4cccc(F)c4)[nH]n13)CCS2 | 84.2% (active)
COc1ccc(N2C(=O)C=CC2=O)c([N+](=O)[O-])c1 | -5.58%
COc1ccc(C(=O)Oc2ccc3oc(=O)cc(C)c3c2)cc1OC | 12.6%
O=C1NC(=O)C(=Cc2cc([N+](=O)[O-])cc(Br)c2O)C(=O)N1 | 51.5% (active)
CCN(CC)c1ccc(C=C2C(=O)N(C)C(=O)N(C)C2=O)c(O)c1 | 30.8%
COc1cc(/C(O)=C(\C#N)c2nc3ccccc3n2C)cc(OC)c1OC | 10.2%
C=CCN1C(=O)/C(=C\c2cc(OC)c(O)c([N+](=O)[O-])c2)C(=O)NC1=S | 98.8% (active)
Cc1ccc(C(=O)C[n+]2cc(-c3ccccc3)n3c2CCCCC3)cc1 | 5.34%
O=C(NC(=S)Nc1ccc(-c2nc3cc(Cl)ccc3o2)cc1)c1ccco1 | 19.9%
CCN(CC)c1ccc(NC(=O)/C(=C\c2ccccc2)NC(C)=O)cc1 | 55.1% (active)
CCOc1ccc(C=C2C(=O)NC(=O)NC2=O)cc1Cl | 19.9%
N#Cc1c(N)nc2sc(C(=O)Nc3ccccc3)c(N)c2c1-c1ccco1 | 16.3%
